Data on six molecules can be found in PubChem BioAssay (NCI).

What all share (test): NCI-60 one-dose screen, 48 h (100 = growth as untreated, 0 = no growth, -100 = all killed)
What all share (conditions): 10 µM unless noted

In assay [1] the test system is HCT-15 colon.
Assay [2] deals with HT29 colon.
The subject of assay [3] is SNB-75 CNS.
The test system of assay [4] is SNB-19 CNS.
Assay [5] concerns U251 CNS.
For assay [6], the system named is PC-3 prostate.
Assay [7] concerns SK-MEL-5 melanoma.
Assay [8] has as its system UACC-62 melanoma.
Assay [9] relates to LOX IMVI melanoma.
Assay [10] concerns SK-MEL-28 melanoma.
Assay [11] has as its system SK-MEL-2 melanoma.
For assay [12], the system named is EKVX NSCLC.
Assay [13] concerns SN12C renal.
The subject of assay [14] is UO-31 renal.
In assay [15] the test system is TK-10 renal.
Assay [16] concerns ACHN renal.
Assay [17] relates to CAKI-1 renal.
For assay [18], the system named is A498 renal.
Assay [19] relates to CCRF-CEM leukemia.
Assay [20] has as its system MOLT-4 leukemia.

This is part of a sample that, as a whole, favours compounds with a hit. Of some 83,000 tested, about 20% had one in any assay.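 Activity criterion: percent growth below 10, measured after cells in 96-well plates were exposed to a single compound concentration for 48 hours.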 Values without a mark were called inactive. Activity calls are given as the source filed them.

As for `O=C(Nc1ncc(Cc2cccc(C(F)(F)F)c2)s1)c1ccc2c(c1)OCCO2`, the growth in assay [1] was 8.27% (active); in [2], 4.83% (active); in assay [3], 25.5%; in [4], 42.9%; in [5], 16.7%; in assay [6] it was 28.3%. Also, the growth is -21.5% (active) in assay [7]; 39.9% in assay [8]; 40.8% in assay [9]; 73.1% in [10]; 40.1% in [11]; 30.7% in [12]. Further, the growth was 35.3% in [13]; 47.7% in assay [14]; 44.9% in assay [15]; 29.8% in assay [16]; 24.6% in assay [17]; -2.08% (active) in assay [18]. Moreover, the values for the growth in assay [19] and in [20] were 17.8% and 9.32% (active), respectively.
In the case of `C[C@]12CCc3c(ccc4cc(O)ccc34)[C@@H]1C[C@H](O)[C@@H]2O`, the growth in assay [1] is 108%; in assay [2] it was 102%; in [3] it was 116%; in assay [4], 95%; in assay [5] it was 101%; in assay [6], 78.5%. The growth is 102% in assay [7]; 88.6% in [8]; 93.3% in assay [9]; 110% in assay [10]; 125% in assay [11]; 74.7% in [12]. In addition, the growth in [13] is 93%; in [14], 85.3%; in [15], 110%; in [16], 98%; in [17], 77.5%; in [18], 73%. For the same molecule, the growth in assay [19] was 84.7%; in [20], 102%.
In the case of `NS(=O)(=O)c1ccc(C(=O)N=Nc2c(O)[nH]c3c(F)cccc23)cc1`, the growth in [1] was 105%; in [2] it was 99.6%; in assay [3], 97.7%; in assay [4], 97.4%; in assay [5], 98.6%; in assay [6], 94.9%. For the same molecule, the growth is 101% in [7]; 99.6% in assay [8]; 98% in assay [9]; 105% in assay [10]; 104% in assay [11]; 102% in assay [12]. Besides, the growth in [13] was 97.1%; in [14], 76.4%; in assay [15], 107%; in assay [16], 97.3%; in assay [17], 93.2%; in [18] it was 104%. Further, the growth in assay [19] is 102%; in assay [20] it was 124%.
Turning to `C/C=C(\C)C(=O)N[C@H]1CC[C@]2(C)C3CC[C@@]4(C)C(CC[C@@H]4C(C)N(C)C)C3CCC2[C@H]1OC(C)=O` (stereo not given in full), the growth in [1] is -78.4% (active); in assay [2], -68.4% (active); in [3], -50% (active); in [4], -58.7% (active); in assay [5], -66.1% (active); in [6] it was 0.354% (active). Also, the growth in [7] was -100% (active); in [8], -51.7% (active); in assay [9] it was -78.8% (active); in assay [10], -97.5% (active); in assay [11] it was -32.7% (active); in [12], -11.3% (active). The growth is -3.57% (active) in assay [13]; -4.52% (active) in [14]; -48.3% (active) in assay [15]; -65.1% (active) in assay [16]; -43.3% (active) in assay [17]; -32.9% (active) in assay [18]. Also, the values for the growth in assay [19] and in assay [20] were 1.62% (active) and 11.2%, respectively.
As for `O=C(/C=C/c1ccc(F)cc1)Nc1ncc(Cc2ccc(F)cc2)s1`, the growth in assay [1] is 26.1%; in [2] it was 13.7%; in assay [3], 23.2%; in [4], 58.1%; in assay [5], 33.6%; in assay [6], 31.9%. Also, the growth in assay [7] was 2.79% (active); in assay [8] it was 14.1%; in [9], 9.96% (active); in assay [10], 67%; in [11], 32.3%; in assay [12] it was 32.1%. For the same molecule, the growth in assay [13] is 50.6%; in assay [14], 39%; in assay [15] it was 47.2%; in [16], 32.5%; in assay [17], 27.5%; in assay [18] it was 21.8%. Further, the growth was 34% in assay [19] and 30.9% in assay [20].
For `Cc1ccc2c(c1)C(C)Cc1c(ncnc1-n1cnc3cc(C)ccc31)N2C` (stereo not given), the growth in assay [1] was 12.3%; in assay [2] it was -10.3% (active); in assay [3], 60.3%; in [4] it was 37.8%; in assay [5] it was 6.82% (active); in assay [6], 24.5%. Besides, the growth was -24.2% (active) in [7]; 30.6% in assay [8]; 25.7% in assay [9]; 53.1% in [10]; -1.91% (active) in assay [11]; 47.2% in assay [12]. Also, the growth in assay [13] was 31.6%; in assay [14] it was 31%; in assay [15], 48.7%; in assay [16], 26.6%; in assay [17] it was 24.6%; in [18] it was 12.2%. For the same molecule, the growth was 11.4% in [19] and 12% in [20].
